Rows were chosen to be rich in hits. Some 18% of all compounds tested hit in one or more screens of this group.
DT40 TDP1 no CPT = qHTS for Inhibitors of human tyrosyl-DNA phosphodiesterase 1 (TDP1): qHTS in cells in absence of CPT. DT40 Tdp1-/- hTDP1 cells, no CPT, ATP luminescence, 48 h. 420,000 tested, 15% active. Potency, µM (series often up to 46.2 µM), for the others: at the top dose activity change, negative = growth inhibition, actives largely listed as inhibitors; also: potency is read from the fitted curve at half-maximal effect; nearly all actives have a fitted effect of over 55% in size
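Luminescent ATP content (CellTiter-Glo) served as the growth readout. Knockout chicken DT40 cells expressing human TDP1 were exposed to compounds without camptothecin for a minimum 48 hr at 37 °C.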
VP16 counter = VP16 counterscreen qHTS for inhibitors of ROR gamma transcriptional activity; 310,000 tested, 3.5% active; AID 2546, 2010; Drosophila S2 Gal4-VP16 UAS-luciferase, luminescence, 20 h; Potency, µM (series often up to 53.6 µM), without a hit: at the top dose activity, negative = inhibition, hits mostly inhibitors;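 also: Gal4-VP16 expression switched on by copper sulfate through the metallothionein promoter; potency is read from the fitted curve at half-maximal effect; nearly all actives have a fitted effect of over 50% in size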
RORgamma inh = qHTS for inhibitors of ROR gamma transcriptional activity; 310,000 tested, 5.4% active; Drosophila S2 Gal4-RORgamma UAS-luciferase reporter, 20 h; Potency, µM (top dose mostly 53.6 µM), for the others: top-dose activity change, negative = inhibition, actives largely listed as inhibitors; also: potency is read from the fitted curve at half-maximal effect; nearly all actives have a fitted effect of over 60% in size
Target sequence (P51450 whole entry, looked up, the tested form may be a part): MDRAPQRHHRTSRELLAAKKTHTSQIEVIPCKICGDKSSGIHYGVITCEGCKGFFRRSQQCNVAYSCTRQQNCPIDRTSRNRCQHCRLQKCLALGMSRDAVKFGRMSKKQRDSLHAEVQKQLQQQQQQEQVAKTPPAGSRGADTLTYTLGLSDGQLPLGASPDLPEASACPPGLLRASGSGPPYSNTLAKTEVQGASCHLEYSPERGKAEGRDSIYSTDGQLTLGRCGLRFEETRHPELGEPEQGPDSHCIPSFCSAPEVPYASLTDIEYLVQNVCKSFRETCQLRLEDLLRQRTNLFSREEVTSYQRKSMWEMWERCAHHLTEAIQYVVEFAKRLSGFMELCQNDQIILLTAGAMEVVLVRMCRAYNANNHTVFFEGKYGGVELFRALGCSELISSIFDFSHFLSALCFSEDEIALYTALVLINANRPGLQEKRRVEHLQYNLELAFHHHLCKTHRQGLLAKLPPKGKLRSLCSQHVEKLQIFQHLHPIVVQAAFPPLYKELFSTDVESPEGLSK
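Luciferase reporter read in Schneider cells carrying Gal4-RORγ (mouse) and UAS-Photinus luciferase; cells given compound 1 h before 700 uM copper sulfate induction, then incubated 20 h at ambient temperature.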
LDHA inh = qHTS assay for inhibitors of human lactate dehydrogenase | L-lactate dehydrogenase A chain (Homo sapiens), P00338 | purified LDHA, NADH/diaphorase-resazurin fluorescence; stronger effect = lower value | activity change, % (values are at about 110 or 230 µM) | 480,000 tested, 0.15% active | AID 1347041, 2019; in the data active = activity change below about -30%; inconclusive = mostly about -25% to -30%;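 also: plate controls were DMSO wells for no effect and wells without enzyme for full effect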
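Human LDH5 at 2 nM final in Tris HCl pH 7.4 with 0.06 mM NADH and 0.2 mM pyruvate, reacted 5 minutes at room temperature. Remaining NADH coupled via diaphorase/resazurin; resorufin fluorescence read at 0 and 20 minutes, normalized to enzyme-free and DMSO wells.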
IL-1B inflam inh = qHTS for Inhibitors of Inflammasome Signaling: IL-1-beta AlphaLISA Primary Screen. THP-1 LPS/ATP IL-1B secretion, AlphaLISA, 16 h; stronger effect = lower value. 360,000 tested, 4.7% active. AID 743279, 2014. activity change, % at 57.5 µM; in the data active = activity change below about -50%; inconclusive = mostly about -30% to -49%
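Secreted IL-1B measured by AlphaLISA bead assay after 16 h compound exposure of THP-1 cells; compounds (final up to 57.5 uM) added 1 h before LPS (250 ng/mL) and ATP (1.25 mM) stimulation; lower signal means less secretion.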
DT40 TDP1 CPT = qHTS for Inhibitors of human tyrosyl-DNA phosphodiesterase 1 (TDP1): qHTS in cells in presence of CPT. chicken DT40 Tdp1-/-;hTDP1 cells + 20 nM CPT, ATP luminescence, 48 h. Potency, µM (series often up to 46.2 µM), for the others: at the top dose activity change, negative = growth inhibition, most hits filed as inhibitors. 420,000 tested, 12% active. AID 686979, 2013; also: potency is read from the fitted curve at half-maximal effect; nearly all actives have a fitted effect of over 55% in size
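Cell growth measured by CellTiter-Glo luminescence after a minimum 48 h, 37 C compound exposure with 20 nM CPT in Tdp1-knockout DT40 cells stably expressing hTDP1, seeded 400/well; qHTS titration format.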
Starred values were filed as active, the others as inactive; ? = inconclusive; nt = no result shown; [ ] = another dose, or the depositor's remark. Unless noted, calls follow the shape of the dose curve; as a rule, active = well fitted curve in the direction sought with a large enough effect; inconclusive = small, poorly fitted or top-dose-only effect, or another doubt; inactive = no such curve, though single readings can be large; an effect the other way counts as inactive or inconclusive. Unless noted, % is scaled to controls: 0 for no effect and ±100 for the full control effect.

SMILES | DT40 TDP1 no CPT | VP16 counter | RORgamma inh | LDHA inh | IL-1B inflam inh | DT40 TDP1 CPT
CCn1c(-c2ccc(OC)c(O)c2)nc2c1c(=O)[nH]c(=O)n2Cc1ccccc1 | nt | nt | nt | 2.2 | nt | nt
Oc1c(Cl)cc(Cl)cc1CNc1ccc(Br)cn1 | -21.5% | -12.9% | ? | -3.5 | -84.8* | -28.2%
NNC(=O)c1cc(-c2ccc(N)cc2)nc2ccc(Br)cc12 | 14.6µM* | ? | 10µM* | -0.5 | -20.3 | ?
O=C(c1cc2ccccc2oc1=O)N1CCN(c2ccc(Cl)c(Cl)c2)CC1 | nt | nt | nt | -8.3 | nt | nt
CN(C)c1ccc(CNC(=O)c2nccnc2N)cn1 | nt | nt | nt | -0.2 | nt | nt
COC(=O)c1ccc(Oc2coc3cc(OCc4ccc(C)cc4)ccc3c2=O)cc1 | nt | nt | nt | -7.8 | nt | nt
CCCCCCCCC(=O)Oc1ccc(C(=O)O)cc1 | nt | nt | nt | 11.4 | nt | nt
Cc1ccc(-n2c(C)cc(/C=N/NC(=O)c3ccncc3)c2C)cc1 | -16.6% | ? | 7.94µM* | 0.2 | 11.2 | ?
CCCS(=O)(=O)c1c(S(=O)(=O)CCC)c2cc(C(C)(C)C)ccn2c1C(=O)c1ccc(OC)c(OC)c1 | ? | nt | nt | -1.5 | nt | ?
O=C(Cn1nc(C(F)F)cc1C(F)F)NNC(=S)Nc1ccc(F)cc1 | -2.8% | -8.4% | -39.9% | -3.4 | 3.7 | -0.3%
O=C(/C=C/c1ccc2c(c1)OCCCO2)c1ccccc1OCc1ccccc1 | nt | nt | nt | -0.4 | nt | nt
CC(=O)N1CCN(C(=O)c2ccc(Cl)c(S(=O)(=O)N3CC(C)OC(C)C3)c2)CC1 (stereo unspecified) | 8.8% | nt | nt | -3.2 | -1.3 | -0.6%
Cc1nn(C)cc1S(=O)(=O)N1CCN(Cc2cccc(Br)c2)CC1 | nt | nt | nt | 12.9 | nt | nt
O=C(Nc1ccc(S(=O)(=O)N(Cc2ccccc2)c2ccccc2)cc1)c1ccccc1F | ? | nt | nt | -4.1 | nt | ?
COc1ccc2[nH]c3c(=O)n(CCCCC(=O)NCCC(C)C)c(=S)[nH]c3c2c1 | 20.6µM* | -9.4% | -4.7% | -2.4 | -4.8 | 14.6µM*
CCCCCCCCC[n+]1cccc2c3ccccc3ccc21 | 0.461µM* | 2.51µM* | 8.91µM* | -1.3 | -6.8 | 0.581µM*
Cc1cc2nc(/C(C#N)=C/c3ccc(F)c(Br)c3)[nH]c2cc1C | nt | nt | nt | 2.2 | nt | nt
CCOCCCNC(=O)/C(C#N)=C/c1ccc(-c2ccc(S(=O)(=O)N3CCOCC3)cc2)o1 | 8.2µM* | -10.0% | 41.7% | 2.5 | 4.8 | 11.6µM*
Cc1cccc(N2CCN(C(=O)c3ccc(N4CCCC4=O)cc3)CC2)c1C | 23.1µM* | -1.5% | -7.0%[10 µM] | -1.3 | -25.2 | 11.6µM*
NC1=NCC(O)=C1c1nc2ccccc2[nH]1 | 12.9% | 8.7% | 11.2µM* | -9.5 | -10.7 | -3.8%
COC(=O)COc1cccc(N)c1 | nt | nt | nt | 7.9 | nt | nt
C=Cc1ccc(Cn2c(C)c(C(=O)NCc3ccc4c(c3)OCO4)sc2=O)cc1 | ? | nt | nt | 1.9 | ? | ?
O=C(NCC1CCCO1)c1ccc(CSc2nc3cccnc3n2Cc2ccccc2)cc1 (stereo unspecified) | nt | nt | nt | 4.9 | nt | nt
Cc1nc2c(C(=O)N3CCN(C)CC3)cnn2c(C)c1Cc1ccc(Cl)cc1 | -8.9% | 2.4% | 6.2% | -12.6 | -7.1 | -19.1%
O=C1/C(=C/c2ccc([N+](=O)[O-])cc2)CCOc2ccc(F)cc21 | nt | nt | nt | -18.5 | nt | nt
SMILES | DT40 TDP1 no CPT | VP16 counter | RORgamma inh | LDHA inh | IL-1B inflam inh | DT40 TDP1 CPT
CCn1c(N2CCN(C)CC2)nc2c1c(=O)[nH]c(=O)n2C | nt | nt | nt | -5.1 | nt | nt
CCN(CC)C(=S)SCC(=O)Nc1ccc(F)cc1 | ? | -10.6% | ? | 4.2 | -25.9 | 20.6µM*
O=C(NCCc1ccccc1)C1CCN(Cc2cc3ccccc3n2Cc2ccccc2)CC1 | 20.6µM* | nt | nt | -3.8 | nt | ?
COc1ccc(Cl)cc1NC(=O)Cn1c(=O)cc(C(=O)N2CCCC2)c2ccccc21 | nt | nt | nt | 10.3 | nt | nt
Cc1nc2c(C(=O)NCCc3ccccc3)cnn2c(C)c1Cc1c(F)cccc1Cl | 16.4µM* | nt | nt | -0.8 | nt | 14.6µM*
CCCCN(C)C(=S)Nc1ccc(Oc2ccccc2)cc1 | ? | ? | 11.2µM* | -2.0 | 0.0 | -24.5%
Cc1cccc(NC(=O)C2CCCN(S(=O)(=O)c3cccc4cccnc34)C2)c1 (stereo unspecified) | 23.1µM* | -0.3% | 38.4% | -5.9 | -9.3 | 18.4µM*
COc1cc(OC)c(NS(=O)(=O)c2c(C)nc3sc(C)cn3c2=O)cc1Cl | 14.6µM* | nt | nt | -7.4 | nt | ?
COc1ccc(CN2COc3ccc4c(-c5ccccc5)cc(=O)oc4c3C2)cc1 | 16.4µM* | nt | nt | 1.6 | nt | ?
O=C1NC(Cc2ccccc2)c2nc3cc(F)c(F)cc3c(=O)n2-c2cc3ccccc3cc21 (stereo unspecified) | 18.4µM* | nt | nt | 0.2 | -5.2 | 23.1µM*
COc1ccc(-n2sc3ccc(F)cc3c2=O)cc1 | 2.59µM* | nt | nt | 0.0 | -106.2* | 2.59µM*
Cc1ccc([N+](=O)[O-])cc1NC(=O)Cn1cnc2c1c(=O)n(C)c(=O)n2C | nt | nt | nt | 3.3 | nt | nt
COC(=O)Cc1ccc(NC(=S)N2CCN(c3cccc(O)c3)CC2)cc1 | 13µM* | ? | ? | -6.6 | ? | 16.4µM*
CCOc1ccc(NC(=O)/C=C\C(=O)N(c2ccc(C(C)C)cc2)C(C(=O)NCc2ccco2)c2ccc(F)cc2)cc1 (stereo unspecified) | 13µM* | nt | nt | 2.7 | nt | 5.17µM*
O=C1CN(c2ccccc2)C(=O)N1Cc1ncc(-c2ccccc2)o1 | nt | nt | nt | 1.8 | nt | nt
O=C1NC(c2ccc(Cl)cc2)Nc2ccccc21 (stereo unspecified) | -20.4% | 3.7% | ? | -0.9 | 24.8 | 6.3%
C[C@H](c1ccccc1)N1C[C@@H](COCc2ccccc2)Oc2cc(N3CCC[C@@H]3CO)ccc2S1(=O)=O | 20.6µM* | nt | nt | -0.7 | -22.4 | ?
O=C(COc1cccc(F)c1)Nc1cccc2cccnc12 | nt | nt | nt | -4.2 | nt | nt
COc1ccc(N(CC(C)C)S(=O)(=O)c2nnc(NC(=O)CC(C)C)s2)cc1 | ? | -10.0% | -21.1% | -2.6 | 11.3 | 3.66µM*
Cn1cc(-c2coc3c(C(=O)NCc4cccnc4)cccc23)cn1 | 23.1µM* | nt | nt | -4.4 | -3.9 | ?
N/C(=N\O)c1cn(Cc2ccccc2Cl)c2ccccc12 | ? | -4.7% | 8.5% | -1.1 | -66.0* | ?
Cc1ccccc1CN1C(=O)c2ccccc2Sc2ccc(C(=O)NCCN3CCOCC3)cc21 | 23.1µM* | -5.6% | -1.3% | 0.8 | -24.8 | ?
Cc1cc(C)n(-c2nc3sc4c(c3c(=O)[nH]2)CCCC4)n1 | nt | 1.41µM* | 0.708µM* | nt | nt | nt
COC(=O)C1=C(C(=O)c2ccc(C)cc2)C(c2ccc(C(=O)OC)cc2)n2nnnc2N1 (stereo unspecified) | nt | nt | nt | 12.5 | nt | nt

Screening data deposited in PubChem BioAssay by National Center for Advancing Translational Sciences (NCATS).
